Bioassay records deposited in PubChem by National Center for Advancing Translational Sciences (NCATS).
KB-3-1 tox = qHTS assay for MDR1-selective chemotherapeutics: Primary screen using the parental adenocarcinoma cell KB-3-1; KB-3-1 viability, CellTiter-Glo ATP luminescence, 72 h; Potency, µM (series often up to 46.1 µM), most hits filed as cytotoxic; hit rate 1.4% among 400,000; note: % is set by controls: 0 for no effect and ±100 for the full control effect; nearly all actives have a fitted effect of over 60% in size
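Cells are dispensed, compounds pinned in, plates held at 37 °C for 72 h, then CellTiter-Glo is added and luminescence read after 10 minutes. Cell line: parental KB-3-1 in phenol-red-free DMEM, 10% FBS.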
HT1080 IDH1KD tx = qHTS for induction of synthetic lethality in tumor cells producing 2HG: qHTS for the HT-1080-IDH1KD cell line; hit rate 2% among 360,000; Potency, µM (highest dose often 46.1 µM), for the others: at the top dose activity, negative = toxicity, usual class: cytotoxic; HT-1080 IDH1 knockdown viability, ATP luminescence, 48 h; AID 686971, 2013;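 note: 0% = DMSO wells and -100% = cell-free medium wells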
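IDH1KD HT-1080 cells, 750/well, RPMI + 5% FBS; compound pinned after 2 h settling; 48 h, 37 °C; CellTiter-Glo luminescence; % activity normalised to DMSO and no-cell wells; curves fitted, classed by r2 and efficacy.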
MCF10A rereplic = A quantitative high throughput screen for small molecules that induce DNA re-replication in MCF 10a normal breast cells. Potency, µM (top dose mostly 46.1 µM), inactives show at the highest dose activity, positive = re-replication, actives largely listed as activators. hit rate 2.9% among 350,000. MCF 10A DNA re-replication, Hoechst nuclear intensity, 48 h; note: % of control where 0% means no effect; nearly all actives have a fitted effect of over 50% in size
SW480 rerep = A quantitative high throughput screen for small molecules that induce DNA re-replication in SW480 colon adenocarcinoma cells; SW480 DNA re-replication, Hoechst DNA content imaging, 48 h; Potency, µM (top dose mostly 46.1 µM), for the others: top-dose re-replication activation, actives largely listed as activators; hit rate 1.8% among 340,000; note: % of control where 0% means no effect; nearly all actives have a fitted effect of over 55% in size
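Cells (250 per well) received 23 nL compound or DMSO by pin tool and were kept 48 hr at 37 C, 5% CO2. Nuclei were then stained with Hoechst for 40 min and scanned for DNA content.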
KB-V1 MDR tox = qHTS assay for MDR1-selective chemotherapeutics: Primary screen using the drug-selected MDR subline cells KB-V1; KB-V1 MDR cells viability, CellTiter-Glo, 72 h; Potency, µM (doses to about 46.1 µM), usual class: cytotoxic; hit rate 3.4% among 400,000; AID 1347076, 2019; note: % is set by controls: 0 for no effect and ±100 for the full control effect; nearly all actives have a fitted effect of over 60% in size
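In this primary screen, KB-V1 cells overexpressing P-gp are incubated with library compounds (lowest to highest concentration) for 72 h at 37 degrees C before a luminescent ATP viability read.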
HT1080-NT tox = qHTS for induction of synthetic lethality in tumor cells producing 2HG: qHTS for the HT-1080-NT fibrosarcoma cell line | HT-1080-NT fibrosarcoma viability, CellTiter-Glo ATP luminescence, 48 h | Potency, µM (doses to about 46.1 µM), inactives show at the top dose activity, negative = less viability, usual class: cytotoxic | hit rate 1.6% among 360,000;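 note: NT is the 2HG producing partner of a matched IDH1 knockdown line; 0% = DMSO-treated cells and -100% = media-only wells without cells; nearly all actives have a fitted effect of over 55% in size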
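Viability by CellTiter-Glo luminescence after 48 h compound exposure at 37C of HT-1080-NT cells (750/well, RPMI, 5% FBS). % activity scaled between DMSO wells and medium-only wells, then curve-fitted and categorized by curve class.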
An asterisk follows results filed as active; i = inactive; u = inconclusive; x = not tested or not shown. Only some compounds are listed: those with a hit (about 8% of all), similar ones and a draw of the others. Calls come from the whole dose curve; as a rule, active = well fitted curve in the direction sought with a large enough effect; inconclusive = small, poorly fitted or top-dose-only effect, or another doubt; inactive = no such curve, though single readings can be large; an effect the other way counts as inactive or inconclusive. Potency is the fitted concentration of half-maximal effect.

SMILES	KB-3-1 tox	HT1080 IDH1KD tx	MCF10A rereplic	SW480 rerep	KB-V1 MDR tox	HT1080-NT tox
CCc1ccc(CNC(=O)c2ccc(NC(=O)N3CC(C)Sc4ccccc43)cc2)cc1 (stereo not drawn)	i	x	x	x	i	x
CCCCN(CCC#N)c1ccc(/C=C/c2ccnc3ccccc23)cc1	u	x	x	x	18µM*	x
Cc1ccc(-c2nnc(N3CCN(C(=O)COc4cccc(C)c4)CC3)c3ccccc23)cc1	u	-20%	6%	-14%	u	-1%
NC1=NC(=O)/C(=C/c2cn(CCC(=O)O)nc2-c2ccc(Cl)cc2)S1	i	0%	13%	10%	i	-12%
O=C(Nc1ccc2c(c1)CCC2)c1cnn2c1NC(=C1CC1)C=C2C(F)F	i	x	x	x	i	x
Cc1c(O)ccc2c(CN3CCN(C/C=C/c4ccccc4)CC3)cc(=O)oc12	u	u	-2%	22%	u	u
CCCc1nnc(NC(=O)c2ccc(S(=O)(=O)N(C)c3ccccc3OC)cc2)s1	i	-5%	u	4%	15µM*	-6%
CCN(CC)c1ccc(C(=C2C=CC(=[N+](CC)CC)C=C2)c2ccc(N(CC)CC)cc2)cc1	u	5.2µM*	u	21µM*	u	7.3µM*
O=S(=O)(c1cccc(Cl)c1)N1CCC(c2nc3ccccc3[nH]2)CC1	i	-7%	8%	17%	8.2µM*	-6%
COc1ccc(N(CC(=O)N2CCc3ccccc3C2)S(=O)(=O)c2ccc(C)cc2)cc1Cl	i	x	x	x	i	x
CC1CCC2C(C1)c1sc(=O)[nH]c1SC2(C)C (stereo not drawn)	i	u	u	2%	18µM*	u
O=C(C1CCCN(S(=O)(=O)c2cccc3nsnc23)C1)N1CCN(c2ccccc2)CC1 (stereo not drawn)	u	x	x	x	i	x
Cc1ccccc1OCCSc1nnc(-c2ccc([N+](=O)[O-])cc2)o1	i	x	x	x	i	x
COC(=O)c1sccc1S(=O)(=O)N1CCN(c2ccc(C(C)=O)cc2)CC1	i	x	x	x	i	x
COc1ccc2c(-c3ccccc3)cc3nnnn3c2c1	i	2%	2.6µM*	132%	i	4%
CC(C)(C)N1C(=O)c2ccc(C(=O)Nc3ccc(O)cc3)cc2C1=O	u	u	u	u	8.2µM*	u
Oc1cccc(C(O)CNCc2ccc(OCc3ccc(Cl)cc3Cl)cc2)c1 (stereo not drawn)	i	16µM*	15µM*	u	u	23µM*
CC1(C)Cc2ccccc2C(Nn2cnnc2)=N1	i	2%	22%	1%	i	6%
c1ccc(-c2noc(-c3ccc4c(c3)OCO4)n2)nc1	4.6µM*	2.5µM*	u	u	4.1µM*	1.8µM*
CC(=O)C1=C(O)C(=O)N(c2ccccn2)C1c1ccccc1[N+](=O)[O-] (stereo not drawn)	i	1%	u	21µM*	i	11%
Cc1cc(NCC2CCCCC2)nc2ccccc12	i	7.3µM*	26µM*	14%	9.2µM*	u
